Assay results: PubChem BioAssay
“And” between values parts separate entries of the source, which are not always exact repeats. Equal values may be shown once. The source made the active and inactive calls.

Key:
[1] = compounds binding Alexa647 anti-His antibody – biochemical, small-molecule microarray, 635 nm fluorescence, artefact control for SMM control protein annotation, primary screen (AID 1128); conditions: higher = more signal;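 note: score merges feature fluorescence with signal-to-noise for each printed compound spot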
[2] = tested on: Human papillomavirus type 1a E7 protein (residues 1-88); experiment: HPV1a E7 small-molecule binders, primary screen, biochemical, small-molecule microarray, residues 1-88, 635 nm (AID 1129); conditions: small-molecule microarray binding, fluorescence 635 nm; higher = more signal
[3] = biological target: Focal adhesion kinase 1 (Homo sapiens) (UniProt Q05397); experiment: PTK2 protein binding on printed compound slides – biochemical, small-molecule microarray, 635/667 nm fluorescence, BSA, DTT, primary screen (AID 1130); conditions: 635 nm fluorescence, higher = more signal;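 note: composite of spot emission at 667 nm and signal to noise over triplicate slides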
Sequence of Focal adhesion kinase 1 (Homo sapiens) (Q05397 whole entry, looked up): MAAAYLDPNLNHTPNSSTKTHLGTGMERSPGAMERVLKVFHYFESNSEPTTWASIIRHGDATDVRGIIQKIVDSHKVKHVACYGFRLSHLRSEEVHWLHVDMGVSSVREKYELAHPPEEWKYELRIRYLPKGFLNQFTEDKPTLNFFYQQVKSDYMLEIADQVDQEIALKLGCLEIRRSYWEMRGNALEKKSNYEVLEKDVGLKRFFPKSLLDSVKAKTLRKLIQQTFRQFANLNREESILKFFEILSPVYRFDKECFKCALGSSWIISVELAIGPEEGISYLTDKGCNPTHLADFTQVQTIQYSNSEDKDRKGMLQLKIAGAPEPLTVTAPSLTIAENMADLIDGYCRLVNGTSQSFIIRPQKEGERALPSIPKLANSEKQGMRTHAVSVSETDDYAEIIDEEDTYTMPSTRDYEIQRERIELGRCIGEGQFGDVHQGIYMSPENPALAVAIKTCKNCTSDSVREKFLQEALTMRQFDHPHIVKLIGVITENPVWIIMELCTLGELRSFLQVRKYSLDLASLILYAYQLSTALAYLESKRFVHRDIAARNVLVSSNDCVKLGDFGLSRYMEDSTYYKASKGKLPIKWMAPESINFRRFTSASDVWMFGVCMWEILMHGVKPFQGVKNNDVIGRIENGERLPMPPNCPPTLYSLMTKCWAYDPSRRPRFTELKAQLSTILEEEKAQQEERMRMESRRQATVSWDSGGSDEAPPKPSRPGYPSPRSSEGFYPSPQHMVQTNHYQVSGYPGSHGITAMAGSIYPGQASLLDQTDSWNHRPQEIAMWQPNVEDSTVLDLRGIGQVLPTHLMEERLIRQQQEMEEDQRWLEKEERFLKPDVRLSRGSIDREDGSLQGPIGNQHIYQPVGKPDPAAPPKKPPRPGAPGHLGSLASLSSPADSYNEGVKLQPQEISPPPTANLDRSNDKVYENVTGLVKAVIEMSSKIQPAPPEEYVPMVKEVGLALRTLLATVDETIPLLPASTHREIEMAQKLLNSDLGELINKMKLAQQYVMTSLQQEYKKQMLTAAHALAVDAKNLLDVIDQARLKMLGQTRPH

[4] = tested on: Fibrinogen (Alexa647-labelled); experiment: Alexa647-fibrinogen binding to printed small molecules – biochemical, small-molecule microarray, 635/667 nm fluorescence, artefact control for SMM control-protein annotation, profiling panel (AID 1131); conditions: fibrinogen-A647 binding fluorescence, higher = more signal;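 note: z-score merges 667 nm fluorescence with per-spot signal-to-noise over triplicate slides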
[5] = biological target: Follistatin (Homo sapiens) (UniProt P19883); experiment: FST protein binding to printed compounds – biochemical, small-molecule microarray, 635/667 nm fluorescence, primary screen (AID 1132); conditions: 635 nm fluorescence, higher = more signal
Sequence of Follistatin (Homo sapiens) (P19883 whole entry, looked up): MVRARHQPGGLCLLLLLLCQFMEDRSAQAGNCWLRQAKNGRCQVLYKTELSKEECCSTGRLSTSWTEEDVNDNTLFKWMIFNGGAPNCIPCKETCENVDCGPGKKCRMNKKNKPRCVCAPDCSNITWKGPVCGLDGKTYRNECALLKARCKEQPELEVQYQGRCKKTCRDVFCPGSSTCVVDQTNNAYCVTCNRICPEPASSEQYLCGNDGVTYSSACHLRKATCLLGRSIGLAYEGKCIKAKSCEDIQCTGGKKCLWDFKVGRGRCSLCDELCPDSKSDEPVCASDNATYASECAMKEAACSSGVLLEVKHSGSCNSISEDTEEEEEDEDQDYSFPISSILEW

[6] = biological target: Fibroblast growth factor 2 (Homo sapiens) (UniProt P09038); experiment: basic fibroblast growth factor binding to printed compounds – biochemical, small-molecule microarray, 635/667 nm fluorescence, primary screen (AID 1133); conditions: FGF2, fluorescence 635/667, higher = more signal
Sequence of Fibroblast growth factor 2 (Homo sapiens) (P09038 whole entry, looked up): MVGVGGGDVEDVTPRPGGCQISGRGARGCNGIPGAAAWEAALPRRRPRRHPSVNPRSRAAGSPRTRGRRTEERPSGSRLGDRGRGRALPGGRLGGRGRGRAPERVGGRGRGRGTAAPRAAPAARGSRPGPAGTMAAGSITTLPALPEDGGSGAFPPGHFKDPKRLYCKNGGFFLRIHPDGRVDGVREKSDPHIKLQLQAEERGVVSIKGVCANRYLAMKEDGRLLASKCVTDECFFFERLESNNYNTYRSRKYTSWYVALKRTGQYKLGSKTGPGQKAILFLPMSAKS

[7] = JC-1 mitochondrial potential readout, lung cancer cells – cell-based, A549, JC-1 fluorescence, basal, 24 h, 100 nL, profiling panel (AID 1138); conditions: higher = more signal;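 note: A549 lung adenocarcinoma cells under basal conditions with no added stimulus; test concentration not given here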
Lefty1 = Lefty1 protein binding to printed compounds – biochemical, small-molecule microarray, 635/667 nm fluorescence, primary screen (AID 1139); conditions: fluorescence 635/667, higher = more signal
[8] = tested on: wheat germ agglutinin (Triticum aestivum), Alexa647-labelled; experiment: Alexa647-WGA lectin binding to printed small molecules – biochemical, small-molecule microarray, 635/667 nm fluorescence, artefact control for SMM control-protein annotation, profiling panel (AID 1140); conditions: WGA-A647 binding, 635 nm fluorescence, higher = more signal;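 note: score merges 667 nm feature emission with signal to noise over triplicate slides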
[9] = biological target: Luciferin 4-monooxygenase (Photinus pyralis) (UniProt P08659); experiment: inhibition of purified Photinus pyralis luciferase – biochemical, luminescence, purified enzyme, 2006 set, primary screen (AID 1141); conditions: purified firefly luciferase, SteadyGlo luminescence, 30 min; higher = more signal, called active from +8 up or from −8 down;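 note: cell-free assay with purified firefly luciferase at 100 ng per well in PBS; test concentration not given here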
Sequence of Luciferin 4-monooxygenase (Photinus pyralis) (P08659 whole entry, looked up): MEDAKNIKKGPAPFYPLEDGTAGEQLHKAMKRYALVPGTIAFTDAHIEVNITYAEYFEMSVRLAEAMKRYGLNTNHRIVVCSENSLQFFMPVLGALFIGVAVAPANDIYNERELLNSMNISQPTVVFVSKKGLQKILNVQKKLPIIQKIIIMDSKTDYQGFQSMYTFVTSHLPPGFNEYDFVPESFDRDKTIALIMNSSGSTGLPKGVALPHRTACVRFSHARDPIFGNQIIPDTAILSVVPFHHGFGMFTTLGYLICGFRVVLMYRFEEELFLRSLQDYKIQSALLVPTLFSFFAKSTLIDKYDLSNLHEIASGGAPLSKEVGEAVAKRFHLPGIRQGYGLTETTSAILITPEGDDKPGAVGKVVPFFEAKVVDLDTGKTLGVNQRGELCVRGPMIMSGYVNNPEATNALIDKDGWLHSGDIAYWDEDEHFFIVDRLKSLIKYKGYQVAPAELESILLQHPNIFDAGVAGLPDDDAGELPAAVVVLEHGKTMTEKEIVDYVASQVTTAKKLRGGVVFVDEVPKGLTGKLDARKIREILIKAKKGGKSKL

| Compound | composite z-score [1] | composite z-score [2] | composite z-score [3] | composite z-score [4] | composite z-score [5] | composite z-score [6] | z-score [7] | composite z-score (Lefty1) | composite z-score [8] | z-score [9] |
| --- | --- | --- | --- | --- | --- | --- | --- | --- | --- | --- |
| CC(C)CON=C1C[C@@H](O)[C@@H](O)[C@@H]2[C@@H]3C(=O)N(c4cccc(Oc5ccccc5)c4)C(=O)[C@@H]3CC[C@H]12 | 0.348 | 0.347 | -0.195 | 0.202 | 0.39 | 0.397 | 0.0506 | 0.349 | 0.196 | 0.527 (inactive) |
| CCCC[C@@H]1CN2[C@H](c3ccc(Br)cc3)[C@@H](C)CC[C@H]2C(=O)O1 | -0.408 and 2.44 | -0.535 and -0.105 | -0.0211 and 0.0131 | -0.167 and 0.546 | 0.0438 and -0.0845 | 0.186 and 0.0412 | 0.5 and 0.647 | -0.128 and 0.0556 | -0.22 and 0.313 | -0.052 (inactive) and -1.79 (inactive) |
| C=C[C@@H](C)[C@H](O)c1ccc(O)c2ccccc12 | -0.181 and 1.87 | -0.7 and -1.54 | 0.825 and -0.491 | 0.837 and -0.449 | 1.31 and 0.663 | 1.14 and 0.0819 | -0.832 and -0.689 | 0.948 and -0.871 | 0.0825 and -0.52 | 0.546 (inactive) and 0.338 (inactive) |
| Cc1cc2c(nc1C)CCCN2CC(O)CN1CCCc2nc(-c3ccc(Br)cc3)ccc21 (stereo not given) | 1.48 and 2.06 | 1.15 and 1.16 | 1.08 and 1.26 | 0.887 and 0.695 | 1.27 and 1.29 | 0.953 and 0.871 | -0.118 and 1.8 | 1.34 and 0.844 | 1.15 and 1.36 | -0.104 (inactive) and -0.176 (inactive) |
| C=CCN(CCCCC)C(=O)C1N(CCCCCCO)C(=O)C2C(C(=O)O)C3C=CC21O3 (stereo not given) | -2.31 and 0.41 | -0.813 and -0.519 | -0.687 and -0.922 | -1.63 and -1.36 | -2.64 and -1.13 | -2.25 and -2.14 | -0.194 and 0.588 | -1.55 and -1.07 | -1.8 and -0.883 | 0.0975 (inactive) and -0.324 (inactive) |
| C=CCN(C(=O)C1N(CCCCCCO)C(=O)C2C(C(=O)O)C3C=CC21O3)c1ccc(OC)cc1 (stereo not given) | -1.91 and -1.82 | -1.26 and -1.68 | 0.85 and -0.212 | -1.05 and -2.02 | -1.83 and -1.96 | -2.95 and -1.96 | 1.34 and 0.478 | -2.4 and -2.28 | -0.537 and -0.483 | -1.09 (inactive) and -1.38 (inactive) |
| CCOC(=O)[C@@H]1CC=C2CC1C(=O)N1CCC[C@@H]1[C@H]2O[Si](C)(C)C(C)(C)C (stereo not given in full) | -1.02 and -0.542 | -0.419 and -0.434 | -0.758 and -0.489 | -0.454 and -1.61 | -0.76 and -0.645 | -0.424 and -0.469 | -0.827 and -0.338 | -0.224 and -0.132 | -0.992 and -0.976 | 0.0411 (inactive) and 0.838 (inactive) |
| CC(C)=NO[C@@H](C)c1cc(-c2c(C)cc(C)cc2C)no1 | 1.01 | -0.705 | 0.0218 | -0.268 | 0.0215 | 0.0248 | -0.114 | 0.0782 | -0.418 | 0.389 (inactive) |
| COC(=O)[C@@]1(Cc2ccccc2)[C@H]2c3cc(C(=O)N(C)C)n(C[C@H](O)CO)c3C[C@H]2CN1C(=O)c1ccccc1 | 0.456 and 0.65 | 0.23 and 0.965 | 0.805 and 0.641 | 0.948 and 0.223 | -0.342 and 0.453 | -0.378 and -0.271 | 0.207 and 0.034 | -0.6 and -0.308 | 0.877 and -0.0476 | 0.665 (inactive) and 1.66 (inactive) |
| CCOC(=O)c1ccc(NC(=O)O[C@H]2[C@H](OC(=O)Nc3ccccc3)[C@H](OC(=O)Nc3ccccc3)[C@@H](OC)O[C@@H]2CO)cc1 | 1.27 and 1.9 | 1.21 and 1.23 | 0.495 and 1.09 | 0.982 and 0.709 | 1.27 and 1.31 | 1.19 and 0.806 | -0.469 and -0.781 | 0.551 and 1.15 | 0.96 and 1.22 | 0.197 (inactive) and -0.2 (inactive) |
| COC(=O)C1=C(C)N(Cc2ccccc2)C2=C3C(=O)N(c4ccccc4)C(=O)[C@@H]3[C@@](O)(C(=O)OC)C(=O)N2[C@@H]1c1ccccc1 | 0.387 and 0.668 | 0.186 and 1.1 | 0.14 and 0.113 | 0.212 and 0.393 | 0.988 and 0.726 | 1.63 and 0.5 | 0.895 and 1.76 | 0.823 and 0.745 | 0.0882 and 0.764 | -0.471 (inactive) and -1.33 (inactive) |
| COC(=O)[C@H](C)NC(=O)CCC1CC(OC(=O)NCCc2ccc(F)cc2)CC2(CCCC(COC(=O)NCCCN3CCCC3=O)O2)O1 (stereo not given in full) | 0.944 | 1.17 | 0.534 | 0.872 | 1.03 | 1.3 | -0.498 | 1.55 | 0.526 | 0.824 (inactive) |
| CC(C)C(=O)N[C@@H]1CCCN1C(=O)C=Cc1ccccc1 | 0.108 | 0.746 | 0.746 | 0.494 | 0.541 | 0.565 | 1.81 | 0.813 | -0.0087 | -0.489 (inactive) |
| C=C[C@H](C)[C@@H](O)c1ccc(OCCO)cc1 | -0.419 and 0.713 | -1.38 and -0.449 | -0.996 and -0.139 | -1.48 and 0.462 | 0.42 and 0.345 | 0.036 and -0.488 | -0.459 and 1.14 | -0.931 and 0.134 | -0.449 and 0.106 | -3.17 (inactive) and -4 (inactive) |
| COC(=O)C1=C(C)N(Cc2ccccc2)C2=C(C(C)=O)[C@H](c3ccccc3)[C@@](O)(C(=O)OC)C(=O)N2[C@@H]1c1ccccc1 | 0.313 and -0.605 | 1.06 and -0.558 | 0.113 and -0.651 | 0.963 and 0.0691 | 0.764 and -0.238 | 0.745 and 0.282 | 3.76 and 1.44 | 0.638 and -0.0574 | 0.493 and -0.348 | -1.12 (inactive) and -2.89 (inactive) |
| C=CCN(C(=O)C(c1cccs1)N(C(=O)/C=C\C(=O)O)C(C)(C)CO)C(C)(C)C (stereo not given) | -0.119 and 1.08 | 0.0785 and -0.562 | -0.033 and 0.193 | -0.654 and 0.99 | -0.493 and -1.32 | -0.454 and -0.588 | 1.12 and 0.815 | -1.35 and -1.25 | -0.452 and -0.231 | -1.45 (inactive) and -0.975 (inactive) |
